Measurements: PubChem BioAssay (NCATS)
Inconclusive results are not listed. A number with no mark means an inactive call. The source made the active and inactive calls. The call rests on the fitted dose curve; in most records, active means well fitted activation curve with a large enough effect; inconclusive means small, poorly fitted or top-dose-only effect; inactive means flat fitted curve, though single readings scatter.
Potency means the concentration at half of the fitted maximal effect.

Each molecule was assayed against Cellular tumor antigen p53 (Homo sapiens) (UniProt P04637) (assay: Primary qHTS for small molecule compounds that upregulate eGFP-tagged delta133p53alpha (in C-terminal) cells. (AID 2060324;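 on GFP increase (activation): 0% = DMSO wells and 100% = 57.5 µM 5-azacytidine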)). Details: NCI-H358 delta133p53alpha-eGFP (C-terminal tag), GFP fluorescence imaging, 24 h; series mostly up to 57.5 µM; GFP increase (activation): at the top concentration.
Sequence of Cellular tumor antigen p53 (Homo sapiens) (P04637 whole entry, looked up): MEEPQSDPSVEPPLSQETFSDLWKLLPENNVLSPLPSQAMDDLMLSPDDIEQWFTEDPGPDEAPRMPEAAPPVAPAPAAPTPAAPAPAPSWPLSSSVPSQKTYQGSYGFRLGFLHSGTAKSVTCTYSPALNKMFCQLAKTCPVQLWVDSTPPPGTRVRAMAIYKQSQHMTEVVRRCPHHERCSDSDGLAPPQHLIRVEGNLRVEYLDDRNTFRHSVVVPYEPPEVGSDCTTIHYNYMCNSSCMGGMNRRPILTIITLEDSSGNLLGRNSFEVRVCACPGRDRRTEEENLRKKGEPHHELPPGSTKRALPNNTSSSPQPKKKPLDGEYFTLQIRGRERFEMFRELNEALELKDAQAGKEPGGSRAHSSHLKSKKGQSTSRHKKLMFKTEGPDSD
From the text: Assay Development and Screening Technology
National Center for Advancing Translational Sciences (NCATS),
National Institute of Health (NIH), Rockville, Maryland
Cellular senescence (CS) is one of the hallmarks of aging and age-related diseases. Senescent cells are characterized by an irreversible growth arrest, an increase in senescence-associated beta-galactosidase (SA-beta-gal) activity and p16INK4a expression, an activation of the DNA damage response pathways, and the emergence of a senescence-associated secretory phenotype (SASP).
Delta133p53alpha, a human/primate-specific p53 protein isoform, delays or inhibits the induction of CS and SASP in various types of human cells, including progeria-derived fibroblasts, primary normal astrocytes, and CD8+ T lymphocytes. Induction of delta133p53alpha with small molecule compounds may provide therapeutic opportunities for inhibition of senescence/SASP-associated pathologies in progeria syndromes, astrocyte-mediated neuroprotection in neurodegenerative diseases, and possibly prevention and treatment of a wider range of senescence- and aging-associated diseases.
Here we report the development and validation of a cell-based quantitative high throughput screening (qHTS) assay in 1,536-well format. This qHTS assay uses the NCI-H358 cell line with doxycycline-inducible expression of enhanced green fluorescent protein (eGFP)-tagged delta133p53alpha, which allows efficient and highly quantitative measurement of the protein levels.
PROTOCOL TABLE (as described by Inglese J, Shamu CE and Guy RK. 2007)
SEQUENCE No. (e.g., 1, 2, 3, etc.); […] (e.g., Cells, Incubation, Reagent, etc.); VALUE; DESCRIPTION.
1; Cells; 4uL; 800 doxycycline treated cells / well in doxycycline-free media, 1536-well black, clear-bottom low base Aurora microplates.
2; Compounds; 23 nL; Kalypsis pin tool (Wako) equipped with 1536-well pin heads, 5-azacytidine positive control.
3; Incubation; 24 hr; 37C, 5% CO2; 95% relative humidity.
4; Aspiration; 1x; BioTek EL406 washer dispenser (Agilent).
5; Fixing; 3.5% paraformaldehyde, BioTek EL406 washer dispenser (Agilent).
6; Washing; 1x PBS; BioTek EL406 washer dispenser (Agilent).
7; Nuclei staining; 1:1000 dilution of Hoechst 33342 (Thermofisher), BioTek EL406 washer dispenser (Agilent).
8; Incubation; 20 min; in the dark at room temperature.
9; Washing; 2x, 1x PBS (ThermoFisher), BioTek EL406 washer dispenser (Agilent).
10; Reagent; 10 uL; 1x PBS per well, sealed with clear adhesive tape.
11; Detection; Fluorescence, Acumen eX3 laser scanning cytometer (STP Labtech), GFP filters […].
NOTES (numbers refer to sequence numbers above).
1. NCI-H358 cells expressing eGFP-tagged delta133p53alpha were grown in T75 culture flasks and treated with doxycycline for 24h, at 10 ng/ml for eGFP-D133p53a cells (N-terminal cell) and 100 ng/ml for D133p53a-eGFP cells (C-terminal cells). Cells were trypsinized, counted using a Counted 3 Automated Cell Counter (Thermo Fisher), and diluted to a concentration of 200,000 cells/ml. A Multidrop Combi Reagent Dispenser (ThermoFisher) was used to dispense 800 cells/well in […] of doxycycline-free media, into 1536-well black/clear bottom low base plates (AuroraMicroplates).
2. After plating cells, 23 nl of compound library, DMSO vehicle control or positive control (5-azacytidine) were transferred by Pin Tool (Wako). The plate map layout was the same for each plate: (column 1) non-doxycycline treated cells + DMSO vehicle control; (column 2) doxycycline treated cells + DMSO vehicle control baseline; (column 3) doxycycline treated cells + positive control 57.5 uM final concentration 5-azacytidine; (column 4) doxycycline treated cells + serial dilution of 5-azacytidine, 16-point 1:2 titration spanning 1.8 nM to […] final concentration; (columns 5-48) doxycycline treated cells + titration of library compounds.
3. Cells were incubated at 37 °C, 5 % CO2, 95% RH with breathable metal lid for 24h.
4-10. […] […]
For COc1cc2c(cc1OC)-c1cc(=Nc3c(C)cc(C)cc3C)n(C)c(=O)n1CC2, the “GFP increase (activation)” value was -8.84%. In the case of C[C@]12CCC(=O)C=C1CC[C@@H]1[C@@H]2CC[C@@]2(C)[C@H]1CC[C@]2(O)C(=O)CO, the “GFP increase (activation)” value is reported as -16.5%. With NCCCCN the “GFP increase (activation)” value was -2.29%. With NS(=O)(=O)c1cc2c(cc1Cl)NCNS2(=O)=O the “GFP increase (activation)” value was -2.67%. With COCCCC/C(=N\OCCN)c1ccc(C(F)(F)F)cc1 the “GFP increase (activation)” value was 10.5%. With CC(C)c1ccc2c(c1)c(SC(C)(C)C)c(CC(C)(C)C(=O)O)n2Cc1ccc(Cl)cc1 the “GFP increase (activation)” value was -4.01%. For CC(=O)C(C)=O, the “GFP increase (activation)” value was 3.72%. COc1cc(/C=C(\C#N)C(=O)Nc2nnc(C(F)(F)F)s2)ccc1OCc1ccc(C(F)(F)F)cc1C(F)(F)F was tested, and the “GFP increase (activation)” value was 18.5%. With C=Cc1c(C)c2cc3[nH]c(cc4nc(cc5nc(cc1[nH]2)C(C)=C5CCC(=O)O)C(CCC(=O)O)=C4C)c(C)c3C=C the “GFP increase (activation)” value was -7.9%. For NC1(C(=O)O)CCc2cc(C(=O)O)ccc21 (stereo not given), the “GFP increase (activation)” value was -3.99%. With CCN(CC)CCCCCCCCOC(=O)c1cc(OC)c(OC)c(OC)c1 the “GFP increase (activation)” value was -0.776%. With CCCCN(CCCC)CC(O)c1cc(Cl)cc2c1-c1ccc(Cl)cc1/C2=C/c1ccc(Cl)cc1 (stereo not given) the “GFP increase (activation)” value was 5.77%. In the case of CCCCCCC(=O)OC1CC(C)(C)NC(C)(C)C1, the “GFP increase (activation)” value is reported as 0.0433%. With COC(=O)C1=CO[C@@H](O)[C@@H]2C(CO)=CC[C@H]12 the “GFP increase (activation)” value was 14.2%. With N=c1ccn2c(n1)O[C@H]1[C@H](O)[C@@H](CO)O[C@H]12 the “GFP increase (activation)” value was -0.0455%. With CN1[C@@H](CC(=O)c2ccccc2)CCC[C@H]1C[C@H](O)c1ccccc1 the “GFP increase (activation)” value was -1.1%. With COc1ccccc1OCC(O)CN1CCN(CC(=O)Nc2c(C)cccc2C)CC1 (stereo not given) the “GFP increase (activation)” value was -6.2%. For NCCCCCC(=O)O, the “GFP increase (activation)” value was -1.99%. In the case of Cc1nc2ccccn2c(=O)c1CCN1CCC(C(=O)c2ccc(F)cc2)CC1, the “GFP increase (activation)” value is reported as 0.608%. In the case of N[C@H](C(=O)O)c1cc(O)cc(O)c1, the “GFP increase (activation)” value is reported as 11.7%. With N#CC(C#N)=C(N)/C(C#N)=C/c1ccc(O)cc1 the “GFP increase (activation)” value was -2%. With CCOC(=O)C(C)(C)Oc1ccc(Cl)cc1 the “GFP increase (activation)” value was -7.97%. NC/C=C/C(=O)O was tested, and the “GFP increase (activation)” value was -1.68%. In the case of CC(C(O)c1ccc(O)cc1)N1CCC(Cc2ccccc2)CC1 (stereo not given), the “GFP increase (activation)” value is reported as 3.15%. Nc1ncnc2c1ncn2[C@@H]1O[C@H](CO)[C@@H](O)[C@H]1O was tested, and the “GFP increase (activation)” value was 3.8%. For C1COC(NC(C2CC2)C2CC2)=N1, the “GFP increase (activation)” value was 1.13%. With N=C(N)SCCc1cnc[nH]1 the “GFP increase (activation)” value was -6.55%. In the case of CNS(=O)(=O)CCc1ccc2[nH]cc(C3CCN(C)CC3)c2c1, the “GFP increase (activation)” value is reported as 5.49%. For COC(=O)C(N)Cc1ccc(Cl)cc1 (stereo not given), the “GFP increase (activation)” value was 10.3%. With Cc1nc2c(OCc3ccccc3)cccn2c1CC#N the “GFP increase (activation)” value was -8.92%. With Clc1ccc(C(c2ccc(Cl)cc2)n2cc[n+](CC(OCc3ccc(Cl)cc3Cl)c3ccc(Cl)cc3Cl)c2)cc1 (stereo not given) the “GFP increase (activation)” value was -3.41%. CC(C)(C(=O)O)c1ccc(C(O)CCCN2CCC(C(O)(c3ccccc3)c3ccccc3)CC2)cc1 (stereo not given) was tested, and the “GFP increase (activation)” value was -22%. Nc1ccc2c3c(cccc13)C(=O)NC2=O was tested, and the Potency was 30.1 µM (active). In the case of C[C@H](NC(=O)/C(C#N)=C/c1ccc(O)c(O)c1)c1ccccc1, the “GFP increase (activation)” value is reported as 4.9%. For Cc1cc(NC2CCCCC2)nc(-n2nc(C)cc2C)n1, the “GFP increase (activation)” value was 11.1%. For CCC(C)N(C)C(=O)c1cc2ccccc2c(-c2ccccc2Cl)n1 (stereo not given), the “GFP increase (activation)” value was -7.16%. For CNC[C@H](O)c1cccc(O)c1, the “GFP increase (activation)” value was -6%. For NC(=Nc1ccccc1)NC(=O)c1nc(Cl)c(N)nc1N, the “GFP increase (activation)” value was 0.015%. Cn1cc(C(=O)OCC2CCN(CCNS(C)(=O)=O)CC2)c2ccccc21 was tested, and the “GFP increase (activation)” value was -10.2%. For CCCNCC(O)COc1ccccc1C(=O)CCc1ccccc1 (stereo not given), the “GFP increase (activation)” value was -0.137%.
